High-throughput results from PubChem BioAssay.
ELG1 genotox: induces genotoxicity in HEK293T cells with luciferase-tagged ELG1. AID 504466. Potency, µM (series often up to 46 µM), inactives show at the top dose activity change, positive = activation, hits mostly activators. 1.3% of 330,000 active. HEK293T ELG1-luciferase reporter, luminescence, 16 h; further: % of control where 0% means no effect; nearly all actives have a fitted effect of over 60% in size
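Screening used a luciferase reporter fused to human ELG1 in HEK293T cells. Luminescence was read on a CCD plate imager after 16 hr exposure and 30 min ONE-Glo incubation.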
p53 reactivation: mutant p53 re-activation in reporter cells. Potency, µM (series often up to 92.2 µM), inactives show at the highest dose activity change, positive = activation, hits mostly activators. 0.063% of 320,000 active. H1299 p53-A138V BP100-luciferase reporter, luminescence, 24 h. AID 504706; further: % of control where 0% means no effect; nearly all actives have a fitted effect of over 45% in size
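p53-null H1299 cells stably carrying temperature-sensitive p53-A138V and a BP100-luciferase reporter were pinned with compounds (4-point, 1:5 series) and held 24 hrs at 37 deg C. Luminescence was read 10 min after detection reagent.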
FLuc counter: firefly luciferase modulation, counter-screen for miR-21 project | P08659 | purified FLuc, Km substrates, luminescence inhibition | Potency, µM (top dose mostly 57.5 µM), without a hit: at the top dose activity change, negative = inhibition, hits mostly inhibitors | 6.9% of 360,000 active | AID 588342;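 further: plate controls were vehicle for no effect and reference inhibitor for full effect; nearly all actives have a fitted effect of over 55% in size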
Target sequence (P08659 whole entry, looked up): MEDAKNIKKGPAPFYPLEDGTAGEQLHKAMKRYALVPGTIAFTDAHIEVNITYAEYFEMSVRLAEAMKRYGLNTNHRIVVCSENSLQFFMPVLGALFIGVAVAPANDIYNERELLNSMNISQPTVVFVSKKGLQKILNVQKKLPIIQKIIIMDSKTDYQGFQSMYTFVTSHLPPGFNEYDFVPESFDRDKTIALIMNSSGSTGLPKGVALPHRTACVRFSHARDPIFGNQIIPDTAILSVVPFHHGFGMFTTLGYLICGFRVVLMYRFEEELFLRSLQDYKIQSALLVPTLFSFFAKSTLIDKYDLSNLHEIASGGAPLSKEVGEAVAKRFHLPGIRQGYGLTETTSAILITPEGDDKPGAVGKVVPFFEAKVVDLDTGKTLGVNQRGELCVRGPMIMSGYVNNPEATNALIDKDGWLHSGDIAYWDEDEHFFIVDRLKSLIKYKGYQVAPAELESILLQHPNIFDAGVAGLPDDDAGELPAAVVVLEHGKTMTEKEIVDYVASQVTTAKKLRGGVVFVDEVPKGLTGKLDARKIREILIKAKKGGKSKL
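Purified P. pyralis luciferase (10nM final) with 10uM D-luciferin and 10uM ATP (Km levels) in 50mM Tris acetate pH 7.5, 10mM Mg acetate, 0.01% Tween-20, 0.05% BSA; qHTS 6-point titration, ~60 µM downward; luminescence read.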
SMN2 splice enh: increases expression of the SMN2 splice variant. Potency, µM (series often up to 46.1 µM), for inactives: at the highest dose activity change, positive = activation, actives largely listed as activators. 2.8% of 210,000 active. HEK293 SMN2-luciferase splicing reporter, luminescence, 30-36 h. AID 1458; further: % of control where 0% means no effect; nearly all actives have a fitted effect of over 55% in size
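HEK293 cells carry an SMN2 […]–luciferase reporter in which exon 7 inclusion puts luciferase in frame. Cells were plated 10-12 h before compound addition, then incubated 30-36 h at 37C. ONE-Glo luminescence was read; sodium butyrate at 4.5 mM final served as control.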
Rab9 promoter act: activators of Rab9 promoter | Huh7 Rab9 promoter-luciferase reporter, luminescence, 24 h | Potency, µM (highest dose often 9.22 µM), for inactives: top-dose activation, negative = inhibition, actives largely listed as activators | 2.8% of 320,000 active; further: % of control where 0% means no effect; nearly all actives have a fitted effect of over 60% in size
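Huh7 cells stably carrying Rab9 promoter–luciferase reporter, plated 1500 cells/well, compound added after 2 h and incubated 24 h at 37 °C; luciferase luminescence then read after 10 min with detection reagent.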
NPC1 promoter act: NPC1 promoter activation. Huh7 NPC1 promoter luciferase reporter, 24 h. Potency, µM (titrated, usually from 9.22 µM), for inactives: top-dose activation, hits mostly activators. 2.4% of 320,000 active. AID 485313; further: % of control where 0% means no effect; nearly all actives have a fitted effect of over 60% in size
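Readout is luciferase luminescence, reflecting NPC1 promoter activation in stably transfected Huh7 cells after 24 h compound exposure at 37 °C in reduced-serum medium with 10% FBS.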
* = called active by the depositor; ? = inconclusive; · = not tested or not shown; [ ] = remark or other dose. Hits are enriched below; roughly 7.3% of the tested compounds scored in any of these assays. The call rests on the fitted dose curve; in most records, active means well fitted curve in the direction sought with a large enough effect; inconclusive means small, poorly fitted or top-dose-only effect, or another doubt; inactive means no such curve, though single readings can be large; an effect the other way counts as inactive or inconclusive. Potency means the concentration at half of the fitted maximal effect.

SMILES | ELG1 genotox | p53 reactivation | FLuc counter | SMN2 splice enh | Rab9 promoter act | NPC1 promoter act
Cc1ccc2nc(-c3ccc(NC(=O)c4ccc(S(C)(=O)=O)cc4)cc3)sc2c1 | · | · | 2% | · | · | ·
Cn1c(=O)n(C)c2cc(NC(=O)c3ccccc3NS(C)(=O)=O)ccc21 | 14% | -2% | 27µM* | · | 6% | 6%
O=C(c1cnsn1)N1CCC(CO)(Cc2cccc(F)c2)CC1 | ? | 13% | 13µM* | · | 3.2µM* | ?
Oc1ccc(/C=N/NC(=S)NC2CC3CCC2C3)cc1 (stereo not drawn) | ? | 19% | ? | · | ? | 3.2µM*
CCOC(=O)c1c(C)oc2nc(C)nc(NCc3cccc(OC)c3)c12 | · | · | 3% | · | · | ·
O=C(NCc1ccc(F)cc1Cl)c1cc(=O)[nH]c2ccc(S(=O)(=O)N3CCCCC3)cc12 | · | · | -5% | · | · | ·
Cn1c(SCC#N)nnc1-c1ccc2c(c1)OCO2 | 4% | -7% | 0% | -9% | -3% | -1%
COc1ccc(-c2csc(NC(=O)c3cc(C)oc3C)n2)cc1OC | -26% | 3% | 19µM* | · | 8% | -3%
COc1cccc(NC(=O)C2CCCN(c3nnc(-n4c(C)ccc4C)s3)C2)c1 (stereo not drawn) | · | · | -3% | 8% | · | ·
Cc1ccc(Cn2c(=O)n(-c3cccc(C(F)(F)F)c3)c(=O)c3c(C)c(C)sc32)c(C)c1 | · | · | 1% | 2% | · | ·
COc1ccc(-c2cc(C(=O)NNC(=O)c3csc(N4CCOCC4)n3)c3ccccc3n2)cc1OC | -26% | -6% | 9.5µM* | · | 5% | 0%
COc1cc(NC(=O)c2cnc(N)s2)cc(C(=O)Nc2cccc(C(F)(F)F)c2)c1 | -3% | 4% | 12µM* | · | 11% | 13%
Cc1cc(C(=O)COC(=O)C2CCN(C(=O)c3ccc(Cl)cc3)CC2)c(C)n1CC1CCCO1 (stereo not drawn) | 10% | -3% | 15µM* | 3% | 8% | -4%
CCc1cc(C(=O)Nc2cnn(Cc3ccccc3C)c2)no1 | · | · | 24µM* | 18µM* | · | ·
Brc1ccc(C2=Nn3c(nnc3-c3n[nH]c4c3CCC4)SC2)cc1 | ? | 0% | 3%[2.3 µM] | 22µM* | -11% | -27%
COc1cc(-c2cc(C(=O)Nc3ccncc3)c3ccccc3n2)cc(OC)c1OC | -1% | -7% | -16% | · | 0% | 0%
O=C(CSc1nnc(-c2ccccc2)o1)c1cccc([N+](=O)[O-])c1 | · | · | -2% | 4% | · | ·
O=C(Nc1cccc(-c2nc3ccccc3c(=O)o2)c1)c1ccccc1 | 5% | 2% | -4% | -30% | 1% | 2%
Cc1cc(C(=O)O)ccc1N/C=C1\CCCC(C)C1=O (stereo not drawn) | ? | 1% | 0.95µM* | ? | ? | ?
Cc1ccccc1Cn1nnc(-c2cccc(C(=O)O)c2)n1 | 1.6µM* | ? | 4.3µM* | 7.9µM* | 0.79µM* | 0.45µM*
Cc1ccc(OCC(=O)N2CCCCCCC2)cc1C | 10% | · | ? | · | ? | 17%
COc1ccc(C(=O)/C=C2/Sc3cc4c(cc3N2C)OCO4)cc1 | ? | 4% | ? | · | ? | 17%
O=C(CCN1C(=O)/C(=C/c2ccccc2)SC1=S)Nc1ccccn1 | -2% | 10% | -12% | · | -4% | -1%
O=C(COC(=O)c1ccccc1[N+](=O)[O-])c1ccc(C2CCCCC2)cc1 | 2% | -6% | 0.13µM* | -56% | 9% | -2%
NNc1nc2c(-c3ccc(F)cc3)nnn2c2ccccc12 | ? | 15% | 4.8µM* | 5µM* | 2.8µM* | 4µM*
SMILES | ELG1 genotox | p53 reactivation | FLuc counter | SMN2 splice enh | Rab9 promoter act | NPC1 promoter act
CC1(C)Cc2nc3sc(C(=O)NCCCO)c(N)c3cc2CS1 | ? | -11% | 15µM* | 14µM* | 3.2µM* | ?
O=C(O)c1ccc(CNCc2ccccc2Cl)s1 | · | · | -17% | -2% | · | ·
CCOc1ccccc1NC(=O)CN1C(=O)COc2ccc(S(=O)(=O)N3CCCCC3)cc21 | · | · | 3% | · | · | ·
CCN1CCN(c2nnc(-c3ccccc3)c3ccccc23)CC1 | -3% | -4% | -5% | · | 0% | 2%
O=C(NN=C1CCCCCC1)c1c[nH]c2ccccc12 | -1% | 12% | 12µM* | 7% | -1% | 0%
COC(=O)c1ccc(OC(=O)c2ccccc2F)cc1 | 2% | 0% | 13µM* | -4% | -2% | 1%
CC(OC(=O)c1cc(O)c2ccccc2c1O)C(=O)Nc1ccc(C(N)=O)cc1 (stereo not drawn) | 10% | 2% | 8.5µM* | · | 21% | 10%
COc1ccc(-c2nc(SCC(=O)NC3CCCC3)c(-c3ccccc3)[nH]2)cc1OC | · | · | 19µM* | 9% | · | ·
CCC1=C2CC[C@H]3C(=O)N(c4ccccc4)C(=O)[C@H]3[C@H]2[C@@]2(Cc3ccccc3)C(=NCc3ccccc3)OC(=O)N2C1=O | · | · | · | 1% | · | ·
c1csc(-c2ccc3ccccc3n2)c1 | ? | 17% | 7.6µM* | 21% | ? | ?
Cc1ccc2onc(CNC(=O)N(C)Cc3ccccc3)c2c1 | · | · | -16% | · | · | ·
O=C(c1cc2ccccc2oc1=O)N1CCN(c2ccc(Cl)cc2)CC1 | · | · | 0% | 0% | · | ·
COc1ccccc1CNC(=O)c1ccc(-c2ccccc2Cl)o1 | -2% | 6% | ? | 6% | 0% | 3%
COc1ccccc1NC(=O)Nc1ccc(C(=O)N2CCCCC2)cc1 | 13µM* | 10% | 3µM* | · | 0.89µM* | ?
Cc1ccc(SCC(=O)Nc2ccc(N3CCN(C)CC3)c(F)c2)c(C)c1 | 3% | ? | 12µM* | -15% | 4% | 12%
C/C(=N/OCC(=O)Nc1ccccc1)c1cccs1 | ? | 14% | 9.5µM* | -17% | ? | ?
CN(C)c1ccc(/C=N/NC(=O)c2nonc2N)cc1[N+](=O)[O-] | 0% | 9% | 12µM* | · | 1% | 1%
O=S(=O)(c1ccc(C2CCCCC2)cc1)N1CCN(c2cc(Cl)ccc2Cl)CC1 | · | · | -5% | 5% | · | ·
COc1ccc(NC(=O)c2cc(C)on2)cc1 | ? | ? | 21µM* | 11µM* | 2.8µM* | 2.8µM*
Cc1ccc(S(=O)(=O)Nc2ccc(NC(=O)c3cccs3)cc2)cc1 | -4% | -4% | -4% | 11µM* | -2% | -6%
Cc1nc(Nc2ccc3c(c2)OCCO3)c2oc3ccccc3c2n1 | -3% | 0% | ? | -40% | 3% | 14%
